VHR inh color = VHR1 phosphatase inhibitors, primary screen, biochemical, colorimetric, HTS. AID 1992, 2009. recombinant VHR phosphatase, colorimetric substrate read-out. inhibition, % at 20 µM. 50,000 compounds, 0.7% hits. Dual specificity protein phosphatase 3 (Homo sapiens), P51452; in the data active = inhibition above about 60%
Target sequence (P51452 whole entry, looked up): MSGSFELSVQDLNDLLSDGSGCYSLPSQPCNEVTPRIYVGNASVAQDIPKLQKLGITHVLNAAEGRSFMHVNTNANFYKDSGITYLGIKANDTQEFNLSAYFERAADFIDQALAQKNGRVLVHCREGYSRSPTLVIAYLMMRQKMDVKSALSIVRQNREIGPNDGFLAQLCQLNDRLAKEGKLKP
The depositor's hits bear a star. The full list was thinned out, with hits kept by preference.

SMILES | VHR inh color
COc1cccc(NC(=O)c2ccc(F)cc2)c1 | -18
CCCOC(=O)c1ccc(NC(=O)/C=C\C(=O)O)cc1 | 6
Cn1c(=O)c2c(nc(Sc3nc4ccccc4n3Cc3ccccc3)n2C)n(C)c1=O | -13
Cc1cc(OCC(=O)Nc2nc(-c3ccccc3)cs2)ccc1Cl | 82*
CCCN1C(=O)c2cccc3c(S(=O)(=O)N(C)C)ccc1c23 | -5
COCCNC(=O)C(=O)NCCc1ccccc1 | 14
c1ccc(Nc2nc(-c3ccncc3)cs2)cc1 | -20
CN(C(=O)COc1ccc(F)cc1)C1CCS(=O)(=O)C1 (stereo not drawn) | 4
COc1cc(Br)c(/C=C2\C(=O)NC(=S)N(c3ccccc3)C2=O)cc1OC | 0
CCOc1ccc(Cl)cc1/C=C1\C(=N)N2N=C(CC)SC2=NC1=O | -9
Cc1ccc(/C=C2\SC(=S)N(CCS(=O)(=O)O)C2=O)cc1 | 63*
COC(=O)c1ccccc1NC(=O)c1cc([N+](=O)[O-])ccc1Cl | -6
COc1ccccc1NC(=O)c1ccc(-n2cnnn2)cc1 | -1
COc1ccc(-c2cc(C(=O)NCCc3ccccc3)c3ccccc3n2)c(OC)c1 | 102*
Cc1cccc(NC(=O)C2C(c3ccccc3)C2(Cl)Cl)c1C (stereo not drawn) | -11
CCOc1cc(/C=C2/C(=N)N3N=C(CC)SC3=NC2=O)ccc1OCc1ccc(F)cc1 | 5
O=C1NN(c2ccc(F)cc2)C(=O)/C1=C\c1ccc(-c2cccc(C(=O)O)c2)o1 | -10
Cc1cccc(NC(=O)c2c(NC(=O)C(C)(C)C)sc3c2CCCC3)c1 | 88*
CC(=O)Nc1ccc(NC(=S)Nc2ccccc2)cc1 | 7
CCOc1cccc(C2CC(=O)Nc3c2cc(Br)c2ccccc32)c1 (stereo not drawn) | -3
Cc1ccc(-c2nc3ccccc3c(=O)n2-c2cccnc2)cc1 | 13
COC(=O)c1ccc(C2Nc3cc(C)c(C)cc3NC3=C2C(=O)CC(C)(C)C3)cc1 (stereo not drawn) | 6
CCOC(=O)C(=C/C=C/c1ccccc1)C(=O)OCC | -18
Cc1ccc(C(=O)Nc2sc3c(c2C(=O)N2CCC(C)CC2)CCCC3)cc1 | 87*
C=CCc1cccc(/C=N/NC(=O)CSc2nc3ccccc3n2CC)c1O | 1
SMILES | VHR inh color
CN1C(=O)/C(=C/c2ccc(-c3ccc([N+](=O)[O-])cc3)o2)SC1=S | 8
COC(=O)c1ccc(NC(=O)c2ccc(F)cc2)cc1 | -6
O=C(/C=C/c1ccccc1Cl)Nc1nccs1 | 4
Cc1cc(C)cc(N2C(=O)NC(=O)/C(=C\c3ccc(O)c(Br)c3)C2=O)c1 | -13
COc1ccc(/C=C2\SC(=S)N(CCC(=O)OC3CCCCC3)C2=O)cc1 | -7
O=C1NC(=S)/C(=C\c2ccc(-c3ccc([N+](=O)[O-])cc3)o2)S1 | 100*
COc1cccc(/C=C2\C(=O)N(c3cccc(C(=O)O)c3)N=C2C)c1 | 7
O=[N+]([O-])c1ccccc1S(=O)(=O)NC1CCS(=O)(=O)C1 (stereo not drawn) | -16
O=C(Oc1ccc(-n2cnnn2)cc1)N1CCOCC1 | 113*
O=C(O)CCN1C(=O)/C(=C/c2ccc(-c3ccc([N+](=O)[O-])cc3)o2)SC1=S | -6
CCOc1ccc(Nc2nc(-c3ccccn3)cs2)cc1 | -11
Fc1ccc(NC(=S)Nc2cccc3ccccc23)cc1 | 32
COc1cccc(C(CC(=O)O)NC(=O)c2ccccc2)c1 (stereo not drawn) | 8
COc1cccc(OCCn2cc(C=C3C(=O)NC(=S)NC3=O)c3ccccc32)c1 | 17
Cn1cccc1/C=C1/C(=O)NC(=S)N(c2ccc(Cl)cc2)C1=O | 70*
CCOc1ccccc1NC(=O)C1C2CCC3C(CCC21)C3(Cl)Cl (stereo not drawn) | 119*
COc1ccc(C2CC(c3ccc(F)cc3)=NN2c2cccc(F)c2)cc1OC (stereo not drawn) | -13
CCn1c(CCCO)nc2ccccc21 | -5
O=C(/C=C/c1ccco1)Nc1ccc(O)c(-c2nc3ccccc3o2)c1 | 18
CC1=C(C(=O)OCc2ccccc2)C(c2ccc(F)c(Br)c2)CC(=O)N1 (stereo not drawn) | 5
COc1ccccc1NC(=O)C1C2C3CCC(C3)C12 (stereo not drawn) | -23
Oc1ccc(C2Nc3ccc4ccccc4c3C3C=CCC32)cc1 (stereo not drawn) | 76*
O=C1C(Nc2ccc(Cl)cc2)=C(N2CCCCC2)C(=O)c2ccccc21 | -15
Cc1cccc(OCC(=O)Nc2ccc(OCc3ccccc3)cc2)c1C | -3
O=C(O)C(Cc1ccccc1)NC(=S)Nc1ccccc1 (stereo not drawn) | 99*
SMILES | VHR inh color
CCOC(=O)C1=C(C)NC(SC)=NC1c1ccc(OC)cc1 (stereo not drawn) | 1
COc1cc(C(=O)Nc2ccccc2OC(C)C)cc(OC)c1OC | -3
COc1cc(/C=C2/SC(=Nc3ccccc3Cl)NC2=O)ccc1OC(=O)c1ccccc1 | -8
O=C(Cc1ccc(Cl)cc1)NCCCN1CCOCC1 | -13
CCc1cccc(C)c1NC(=O)c1cccc(C)c1 | -23
COc1ccc(C(=S)N2CCCC2)c(OC)c1 | -6
Cc1nc(NC(=O)c2ccccc2)sc1-c1csc(Nc2ccc(O)cc2)n1 | 71*
CC1(C)C(C(=O)Nc2cccc3ccccc23)C1(C)C | -9
O=C(NC(=S)Nc1cccnc1)c1ccc(Cl)cc1 | -8
Cc1cccc(C(=O)Nc2c(C(=O)N3CCN(C)CC3)cnn2-c2ccccc2)c1 | -6
COc1ccc(C2CC(=O)C3=C(C2)Nc2ccccc2N(C(C)=O)C3c2ccc(OC)c(OC)c2)cc1 (stereo not drawn) | 0
CC(=O)Nc1ccc(C2Nc3cc(C)c(C)cc3NC3=C2C(=O)CC(C)(C)C3)cc1 (stereo not drawn) | 100*
O=C(Nc1ccc(Br)c(Br)c1)c1ncn[nH]1 | 1
CCOc1ccc2nc(SCC(=O)Nc3ccc([N+](=O)[O-])cc3)sc2c1 | -1
CC(CNC(=O)Nc1cccc(Cl)c1)NC(=O)Nc1cccc(Cl)c1 (stereo not drawn) | -50
CCCOc1ccc(C(=O)Nc2ccccc2C(=O)OC)cc1 | 0
CCOC(=O)C1=NNC(C(=O)OCC)(C(=O)OCC)C1c1ccccc1 (stereo not drawn) | 101*
COc1ccc(NC(=O)C2Cc3ccccc3CN2C(=O)OCc2ccccc2)cc1 (stereo not drawn) | -55
COc1ccc(N2C(=O)C3C(c4ccccc4C)OC4(C(=O)c5ccccc5C4=O)C3C2=O)cc1 (stereo not drawn) | -11
COC(=O)C1=C(C)NC(=O)CC1c1ccc(F)c(Br)c1 (stereo not drawn) | -13
Cc1ccc(-c2csc(Nc3ccc(O)cc3)n2)c(C)c1 | 56
O=C(/C=C/c1ccc(-c2ccccc2[N+](=O)[O-])o1)Nc1ccc(-c2nc3ccccc3o2)cc1 | 106*
COc1ccccc1NC(=O)c1c(NC(=O)C(C)(C)C)sc2c1CCCC2 | -6
CC1=C(C(=O)OCc2ccccc2)C(c2ccccc2OC(C)C)CC(=O)N1 (stereo not drawn) | 0
Cc1c(NS(=O)(=O)c2ccccc2)cccc1-c1nc2ncccc2o1 | -7
CC1=C(C(=O)OC(C)C)C(c2ccc(F)c(Br)c2)CC(=O)N1 (stereo not drawn) | 118*
CCOC(=O)c1c[nH]c2ccc([N+](=O)[O-])cc2c1=O | 23
O=C(Nc1ccc(OC(F)(F)F)cc1)c1cccc(OCc2ccccc2)c1 | -5

Screening results deposited in PubChem BioAssay by Sanford-Burnham Center for Chemical Genomics.
